From PubChem BioAssay AID652126 (The Scripps Research Institute Molecular Screening Center, 2013)
Among all 370,000 compounds or so, about 3,700 (1%) were called active. What follows is part of a selection rich in actives, with near analogues and random picks from the rest. A number with no mark means an inactive call.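 How the source made its calls: active means activation above the mean over all tested compounds plus 3 SD (cut at about 0.9% in these data); inactive means the rest.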

The molecules below were run on Nuclear hormone receptor DAF-12 (Strongyloides stercoralis) (assay: S. stercoralis DAF-12 nuclear receptor activators, primary screen, cell-based, luminescence, HEK293, GRIP1 co-expression, lit1-tk-luc (AID 652126;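 further: 0% = DMSO-only wells and 100% = 3 µM delta7-dafachronic acid wells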)). Settings: HEK293 ssDAF-12/GRIP1 lit1-tk-luc reporter, at 6.8 µM, stronger effect = higher value, % of 3 µM dafachronic acid response.
For O=C(OCC#CCSc1nnc(-c2ccco2)o1)c1ccc(F)cc1, the activation was -0.22%.
O=c1onc(-c2c(F)cccc2F)n1-c1ccccc1Cl was tested, and the activation was 1.01% (active).
Work on COc1ccc(Br)cc1CN1CCN(C(=O)c2cccc(OC)c2OC)CC1 yielded an activation of -0.37%.
With O=C(C1CCN(C2CCN(Cc3ccc4cc(F)ccc4n3)CC2)CC1)N1CCCC1 the activation was 0.06%.
Molecule Cc1ccc(-c2nnc(-n3nnc4ccccc43)c3ccccc23)cc1 has an activation of -1.26%.
For COc1ccccc1NC(=O)c1ccc(C)s1, the activation was 1.3% (active).
C[C@H]1CCC/C=C/C(=O)c2c(O)cc(O)cc2CC(=O)O1 showed an activation of -1.77%.
O=C(NCc1ccc(Cl)cc1)C1CCCN(c2nc3ccccc3o2)C1 (stereo not given) gave an activation of -1.04%.
CCOc1ccc(NC(=O)c2ccc(CSc3nnnn3C)cc2)cc1 showed an activation of -1.09%.
Cc1ccc(NC(=O)c2csc3c2CCCC3)cc1 was tested, and the activation was 1.46% (active).
In the case of COc1ccccc1C1=Nc2cccc3cccc(c23)N1, the activation is reported as -1.81%.
Work on Cc1[nH]nc(-c2ccc(OCc3cnn(-c4ccccc4)c3)cc2O)c1Oc1ccc(Cl)cc1 yielded an activation of -0.99%.
c1ccc(-c2c[nH]c(-c3ccccc3)c2)cc1 gave an activation of 0.36%.
In the case of Cc1ccc(NC(=S)NNC(=O)CSc2nnc(SCc3ccccc3Cl)s2)cc1, the activation is reported as -1.2%.
CCC[C@H]1C(=O)CC[C@@]23CCCN2C(=O)CCC[C@@H]13 showed an activation of -0.75%.
With NNc1nc2c(Cl)cccc2s1 the activation was -0.81%.
In the case of Cc1ccc2nc(SCc3nnc(-c4ccccc4[N+](=O)[O-])o3)c(C#N)cc2c1, the activation is reported as -1.27%.
Work on CC(C)(C)OC(=O)NCc1cc(F)ccc1/C=C/S(=O)(=O)NCCc1ccccc1 yielded an activation of -1.87%.
Work on CC(C)Cc1cc(C(=O)Nc2cc(Br)ccc2O)no1 yielded an activation of -1.29%.
Oc1cc2c(cc1O)CN(C(=S)NCCc1ccc(Cl)cc1)CCC2 showed an activation of -1.68%.
Molecule COc1cccc(N(CC(=O)NCCSc2ccccn2)S(C)(=O)=O)c1 has an activation of -1.16%.
COc1cccc(Cn2cc(COC(=O)Nc3ccc(F)cc3)nn2)c1 was tested, and the activation was -0.68%.
In the case of Cc1cc(C(F)(F)F)c(C#N)c(SCC(=O)NC2CC2)n1, the activation is reported as -1.36%.
COC(=O)[C@H](C(C)C)N1CCc2nnn(Cc3ccc(C)cc3)c2-c2ccccc2S1(=O)=O gave an activation of -1.89%.
With COC(=O)C[C@@H]1CC[C@H]2[C@@H](COc3ccc(NS(=O)(=O)CC(F)(F)F)cc3C(=O)N2C)O1 the activation was -1.22%.
Cc1nc(CNc2ncnc3ccc(-c4ccc5c(c4)OCO5)cc23)cs1 gave an activation of -1.38%.
Molecule CN(Cc1ccccc1)C(=O)COC(=O)/C=C/c1ccc2c(c1)OCO2 has an activation of -0.82%.
With Cc1ccc(OCc2nc3ccccc3n2C)cc1 the activation was 0.93% (active).
For COC(=O)[C@]12C[C@H](CC(=O)NCCCN3CCCC3=O)C(=O)N(CCc3ccc(OC)c(OC)c3)C1=C[C@H](COCc1ccccc1)O[C@@H]2C, the activation was -0.18%.
With O=S1(=O)c2c(NCc3ccco3)cccc2Oc2ccccc2CN1Cc1cn(Cc2cccc(C(F)(F)F)c2)nn1 the activation was -1.24%.
Molecule O=C(CSc1nc2c(c(=O)[nH]1)CCCC2)N1CCCCC1 has an activation of -1.67%.
Cc1nnsc1C(=O)Nc1cccc(Cl)c1C showed an activation of -1.69%.
For Cc1nn(CCOc2ccccc2)c(=O)n1-c1ccccc1F, the activation was 1.79% (active).
With C/C(=N\NC(=O)c1cccnc1)c1ccc(-n2ccnc2)cc1 the activation was -1.15%.
CCOC(=O)N1CCC(N2Cc3cccc(C(=O)Nc4ccc(S(=O)(=O)N(CC)CC)cc4)c3C2=O)CC1 was tested, and the activation was -1.26%.
